The text below walks through data of PubChem BioAssay AID652042 (Broad Institute, 2013).

About 350 (32%) of roughly 1,100 compounds were called active. The rule behind the calls is not given here. These entries were drawn from the full list. Entries with a potency or affinity are not part of this list.

The assay in a line: viability loss in CEM21 cells – cell-based, CellTiter-Glo luminescence, cherry-picked, cytotoxicity control for viral fusion inhibitor project, dose response (AID 652042). The following applies: CellTiter-Glo ATP luminescence, 24 h; series mostly up to 35 µM.
For `O=C1c2cccnc2C(Nc2ccc(S(=O)(=O)N3CCCCCC3)cc2)N1Cc1ccccc1` (stereo not given), the activity change, negative = cytotoxicity result was “inactive”.

Consider `C[C@H]1CN([C@@H](C)CO)C(=O)c2ccccc2-c2ccccc2CO[C@@H]1CN(C)C(=O)CCC(F)(F)F`, for which the activity change, negative = cytotoxicity result was “inactive”.

Regarding `C[C@H]1CN([C@@H](C)CO)C(=O)c2ccccc2-c2ccccc2CO[C@H]1CN(C)S(=O)(=O)c1cccc(C#N)c1`, the activity change, negative = cytotoxicity entry is “inactive”.

In the case of `CC(OC(=O)c1ccc(NC(=O)CC#N)cc1)C(=O)NCCC1=CCCCC1` (stereo not given), the activity change, negative = cytotoxicity entry is “inactive”.

For `Cc1nc2ccccc2c2oc(C(=O)NCc3ccc4c(c3)OCO4)cc12`, the activity change, negative = cytotoxicity entry was “inactive”.

Turning to `Cc1ccc(S(=O)(=O)NCC(=O)OCC(=O)NCc2ccc3c(c2)OCO3)cc1`, the activity change, negative = cytotoxicity entry was “inactive”.

For the compound `C[C@@]12C(=O)N(c3cccc(Cl)c3)C(=O)N1[C@H](c1ccc(Cl)cc1)[C@@H]1C(=O)N(C3CCCCC3)C(=O)[C@@H]12`, the activity change, negative = cytotoxicity entry was “inactive”.

In the case of `COc1ccc(C(O)c2nc3ccccc3n2C)cc1OC` (stereo not given), the activity change, negative = cytotoxicity result was “inactive”.

With `CCCCCCCn1c(NC(=O)CC)nc2ccccc21`, the activity change, negative = cytotoxicity result was “inactive”.

Turning to `Cc1ccc2cc(C#N)c(NCCNC(=O)C3CCC3)nc2c1C`, the activity change, negative = cytotoxicity result is “inactive”.

For the compound `CC1=NN(C(=O)c2ccccc2)C(O)(c2ccc(Br)cc2)C1` (stereo not given), the activity change, negative = cytotoxicity result is “inactive”.

For `Cc1ccc(S(=O)(=O)N(C)C[C@@H]2Oc3ccc(NC(=O)Cc4cn(C)c5ccccc45)cc3CC(=O)N([C@H](C)CO)C[C@@H]2C)cc1`, the activity change, negative = cytotoxicity entry was “inactive”.

Consider `CC(C)CNC(=O)c1ccccc1NC(=O)c1ccccc1N(C)S(=O)(=O)c1ccccc1`, for which the activity change, negative = cytotoxicity entry is “inactive”.

As to `CNC[C@H]1Oc2c(NC(=O)Nc3cccc4ccccc34)cccc2C(=O)N([C@H](C)CO)C[C@H]1C`, the activity change, negative = cytotoxicity result is “inactive”.

Consider `Cc1nc2ccc(NC(=O)c3cc(S(=O)(=O)N(C)c4ccccc4)ccc3Cl)cc2s1`, for which the activity change, negative = cytotoxicity result is “inactive”.

With `CC(=O)c1c(C)[nH]c(C(=O)OCC(=O)Nc2ccc(Cl)c(S(=O)(=O)N(C)C)c2)c1C`, the activity change, negative = cytotoxicity entry is “inactive”.

`CC[C@@]1(C(=O)OC)N[C@H](CN(C)C(=O)Nc2ccc(OC)cc2)[C@@H]2C(=O)N(Cc3ccccc3)C(=O)[C@@H]21`: the activity change, negative = cytotoxicity entry was “inactive”.

Consider `COc1ccc(CCNC(=O)COC(=O)c2cccn2C)cc1`, for which the activity change, negative = cytotoxicity result is “inactive”.

Regarding `COc1ccc(CCCC(=O)NCCc2ccccc2)c(C)c1`, the activity change, negative = cytotoxicity entry is “inactive”.

For the compound `CCOC(=O)c1c(C)[nH]c(C)c1C(=O)COC(=O)[C@@H](NC(=O)c1ccccc1OCC)C(C)C`, the activity change, negative = cytotoxicity entry was “inactive”.

`COc1ccccc1N(C)S(=O)(=O)c1ccc(Cl)c(C(=O)NCC2(N(C)C)CCCCC2)c1`: the activity change, negative = cytotoxicity result was “inactive”.

For the compound `C[C@H](CO)N1C[C@H](C)[C@@H](CN(C)S(=O)(=O)c2ccc(F)cc2)Oc2ccc(NS(=O)(=O)c3cn(C)cn3)cc2CC1=O`, the activity change, negative = cytotoxicity entry was “inactive”.

For the compound `CC(C)(C)N1C(=O)[C@H]2[C@@H](c3ccc(Br)cc3)N3C(=O)N(c4cccc(Cl)c4)C(=O)[C@@]3(C)[C@H]2C1=O`, the activity change, negative = cytotoxicity entry was “inactive”.

With `CC[C@@]12C(=O)N(c3cccc(F)c3)C(=O)N1[C@H](c1ccc(Br)cc1)[C@@H]1C(=O)N(C(C)(C)C)C(=O)[C@@H]12`, the activity change, negative = cytotoxicity entry was “inactive”.

Regarding `Cc1cc(C)c2nc(C(F)(F)F)nc(N3CCN(C(=O)c4ccco4)CC3)c2c1`, the activity change, negative = cytotoxicity entry is “inactive”.

For `CCC(NS(=O)(=O)c1c(C)[nH]c(=O)[nH]c1=O)C12CC3CC(CC(C3)C1)C2` (stereo not given), the activity change, negative = cytotoxicity result was “inactive”.

Consider `CC1=C(C(=O)OCc2ccc3c(c2)OCO3)C(c2ccc(F)cc2)NC(=O)N1` (stereo not given), for which the activity change, negative = cytotoxicity entry is “inactive”.

Consider `COC(=O)C1=C(C)N(Cc2ccc(Cl)cc2)C(=S)NC1c1ccc(OC)cc1` (stereo not given), for which the activity change, negative = cytotoxicity result is “inactive”.

With `CCN(CC)CCN(C(=O)c1cc(Cl)sc1Cl)c1nc2cc3c(cc2s1)OCO3`, the activity change, negative = cytotoxicity result was “inactive”.

Take `CCN(C[C@H]1N[C@@](C)(C(=O)OC)[C@H]2C(=O)N(Cc3ccccc3)C(=O)[C@@H]12)C(=O)Nc1ccc(C)cc1`: the activity change, negative = cytotoxicity entry was “inactive”.

For `COc1ccc(S(=O)(=O)n2ccc(-c3ccc(OCCN(C)c4ccccn4)cc3)n2)cc1`, the activity change, negative = cytotoxicity entry was “inactive”.

In the case of `S=c1nc[nH]c2c1[nH]c1ccc(Cl)cc12`, the activity change, negative = cytotoxicity result is “inactive”.

On to `Clc1ccc2c(c1)C1=C(C(c3ccncc3)O2)C(c2ccc(Br)cc2)n2ncnc2N1` (stereo not given), for which the activity change, negative = cytotoxicity result was “inactive”.

With `CCS(=O)(=O)N1Cc2ccccc2CC1C(=O)NCC12CC3CC(CC(C3)C1)C2` (stereo not given), the activity change, negative = cytotoxicity result was “inactive”.

For `CCN1C[C@@H]2[C@@H]3C(=O)N(Cc4ccccc4)C(=O)[C@@H]3[C@](CC)(C1=O)N2C(=O)c1ccc(C(C)(C)C)cc1`, the activity change, negative = cytotoxicity result was “inactive”.

Consider `C[C@@]12C(=O)N(Cc3ccc(F)cc3)CC(=O)N1[C@H]1c3cc(Cl)ccc3OC[C@@H]1[C@@H]2c1ccccc1`, for which the activity change, negative = cytotoxicity entry was “inactive”.

On to `COc1ccc2c(c1)[C@H]1[C@H](CO2)[C@H](c2ccccc2)[C@]2(C)C(=O)Nc3cc(OC)c(OC)cc3C(=O)N12`, for which the activity change, negative = cytotoxicity result was “inactive”.

For `O=C(O)c1cccc(COc2ccc3c(c2)CCC3)c1`, the activity change, negative = cytotoxicity result was “inactive”.

Consider `COc1ccc([C@H]2/C=C\CN(C(=O)C3CC3)[C@@H](C)C(=O)N2Cc2ccc(F)cc2)cc1`, for which the activity change, negative = cytotoxicity entry was “inactive”.

`CCC(C)(C)NC(=O)C(c1ccc(C)cc1)N(CC1CCCO1)C(=O)c1csnn1` (stereo not given): the activity change, negative = cytotoxicity result was “inactive”.

Take `O=C(CN1CCCN(Cc2ccc(F)cc2Cl)C1=O)NC1CCCCCCC1`: the activity change, negative = cytotoxicity result was “inactive”.

Regarding `CCN(CCn1cccn1)C(=O)CC1C(=O)NCCN1CCc1ccccc1` (stereo not given), the activity change, negative = cytotoxicity result is “inactive”.

For the compound `O=C(C[C@H]1C[C@@H]2c3cc(NC(=O)C4CCC4)ccc3O[C@@H]2[C@@H](CO)O1)NCC(F)(F)F`, the activity change, negative = cytotoxicity entry is “inactive”.

With `Cc1ccc(C)c(CS(=O)(=O)c2cn(CC(=O)N3CCC(C)CC3)c3ccccc23)c1`, the activity change, negative = cytotoxicity result was “inactive”.

With `CCCCN1CC(=O)N2[C@H]3c4ccccc4OC[C@@H]3[C@H](c3ccccc3)[C@]2(C)C1=O`, the activity change, negative = cytotoxicity result was “inactive”.

For `Cc1ccc(-n2nnnc2SCn2nnc3ccccc3c2=O)c(C)c1`, the activity change, negative = cytotoxicity entry is “inactive”.

As to `COc1cc(CSc2nnnn2-c2ccc(C)cc2)cc(OC)c1OC`, the activity change, negative = cytotoxicity entry was “inactive”.

For the compound `O=C(NCc1ccccc1)[C@@H]1CCCN1C(=O)[C@@H]1CCCN1C(=O)c1cccc2ccccc12`, the activity change, negative = cytotoxicity result is “inactive”.

As to `Cc1ccc(S(=O)(=O)N2CCC(=O)N(CCOCc3ccc(C(F)(F)F)cc3)CC2)cc1`, the activity change, negative = cytotoxicity entry is “inactive”.

As for `NC(=O)c1sc2nc3c(c(-c4ccccc4)c2c1N)CCC3`, the activity change, negative = cytotoxicity entry was “inactive”.

With `COc1ccc(N(CC(=O)NCCSCc2ccc(Cl)cc2)S(C)(=O)=O)cc1Cl`, the activity change, negative = cytotoxicity entry is “inactive”.

For `Cc1ccc(N2C(=O)N3[C@H](c4cccc(C)c4)[C@@H]4C(=O)N(Cc5ccccc5)C(=O)[C@@H]4[C@]3(C)C2=O)cc1`, the activity change, negative = cytotoxicity entry is “inactive”.

`O=C(NCc1ccco1)c1ccc(Cn2c(=O)c3sccc3n(Cc3ccc(F)cc3)c2=O)cc1`: the activity change, negative = cytotoxicity result was “inactive”.

`CC(=O)Nc1ccc(C(=O)OCC(=O)NC(=O)NCc2ccccc2)cc1`: the activity change, negative = cytotoxicity entry was “inactive”.

With `CCCOc1ccc(C(F)(F)F)cc1NC(=O)CCc1c(C)noc1C`, the activity change, negative = cytotoxicity result was “inactive”.

In the case of `CCN(C[C@H]1N[C@@](CC)(C(=O)OC)[C@H]2C(=O)N(Cc3ccccc3)C(=O)[C@@H]12)S(=O)(=O)c1ccc(OC)cc1`, the activity change, negative = cytotoxicity entry was “inactive”.

Consider `O=C1CC(C(=O)N(CC2CCCO2)C(C(=O)NC2CCCCC2)c2ccncc2)CS1` (stereo not given), for which the activity change, negative = cytotoxicity entry was “inactive”.

`OC1(c2ccc(OC(F)F)cc2)CSC(=Nc2cccnc2)N1C1CC1` (stereo not given): the activity change, negative = cytotoxicity result is “inactive”.

In the case of `COc1ccc(S(=O)(=O)N(C)C[C@@H]2Oc3ccc(NC(=O)C4CCCCC4)cc3CC(=O)N([C@@H](C)CO)C[C@@H]2C)cc1`, the activity change, negative = cytotoxicity result is “inactive”.

As for `Cc1noc(C)c1S(=O)(=O)N(C)C[C@@H]1Oc2ccc(NC(=O)NC3CCCCC3)cc2CC(=O)N([C@H](C)CO)C[C@@H]1C`, the activity change, negative = cytotoxicity result is “inactive”.

As to `C[C@H]1CN([C@@H](C)CO)C(=O)Cc2cc(NC(=O)Cc3ccccc3)ccc2O[C@H]1CN(C)S(=O)(=O)c1cccs1`, the activity change, negative = cytotoxicity entry is “inactive”.

Take `CC(C)(C)c1ccc(-c2noc(CCC(=O)NCC3CCCO3)n2)cc1` (stereo not given): the activity change, negative = cytotoxicity entry is “inactive”.

`O=C(c1cc(COc2cccc(C(F)(F)F)c2)on1)N1CCC(c2ccncc2)CC1`: the activity change, negative = cytotoxicity entry was “inactive”.

Consider `CCCNC(=O)C[C@@H]1C[C@H]2c3cc(NC(=O)Cc4ccncc4)ccc3O[C@H]2[C@@H](CO)O1`, for which the activity change, negative = cytotoxicity entry was “inactive”.

As to `O=C(CCNC(=O)c1ccc(Br)cc1)NNC(=O)COc1ccccc1F`, the activity change, negative = cytotoxicity entry was “inactive”.

With `O=C(NCCc1ccccc1F)c1ccc2c(c1)OCCO2`, the activity change, negative = cytotoxicity result was “inactive”.

As for `COc1ccc(NS(=O)(=O)c2ccc3c(c2)OCCO3)cc1OC`, the activity change, negative = cytotoxicity entry is “inactive”.

With `Nc1c(S(=O)(=O)c2ccccc2)cnc2c(-c3ccc(F)cc3)cnn12`, the activity change, negative = cytotoxicity result is “inactive”.

Turning to `COC(=O)CNC(c1ccccc1)c1cc(C)ccc1NC(=O)CNC(=O)OCc1ccccc1` (stereo not given), the activity change, negative = cytotoxicity result was “inactive”.

In the case of `COc1ccc(C(C(=O)NC(C)(C)C)N(CCC(C)C)C(=O)CCC(=O)Nc2cc(C)on2)cc1` (stereo not given), the activity change, negative = cytotoxicity result was “inactive”.

`CCN(CC)c1nc(Nc2ccccc2)nc(Oc2ccc(=O)[nH]n2)n1`: the activity change, negative = cytotoxicity entry is “inactive”.

`COc1ccc2c(c1)OC[C@H]1[C@H]2N2C(=O)CN(Cc3ccc(C)cc3)C(=O)[C@@]2(C)[C@H]1c1ccccc1`: the activity change, negative = cytotoxicity result was “inactive”.

In the case of `C[C@H]1NC(=O)[C@@]2(C)[C@H](c3ccccc3)[C@H]3COc4ccccc4[C@@H]3N2C1=O`, the activity change, negative = cytotoxicity entry is “inactive”.

`Cc1ccc(-n2nc3c(c2NC(=O)c2ccco2)CS(=O)C3)cc1` (stereo not given): the activity change, negative = cytotoxicity entry was “inactive”.

As to `C=CCN1C(=S)CC(c2ccccc2)=Nc2ccccc21`, the activity change, negative = cytotoxicity result was “inactive”.

For the compound `O=C(c1ccc2c(c1)OCO2)N(CC1CCCO1)C1(C(=O)NC2CCCCC2)CCCCC1` (stereo not given), the activity change, negative = cytotoxicity entry was “inactive”.

For `CON(C)c1nc(OCCNC(=O)OCc2ccc(Cl)cc2C)nc(N(C)C)n1`, the activity change, negative = cytotoxicity result is “inactive”.

On to `Cc1ccc(C(=O)NCc2ccccn2)cc1S(=O)(=O)N1CCCCC1`, for which the activity change, negative = cytotoxicity entry is “inactive”.

On to `Cc1ccc(S(=O)(=O)N2CCCCC2)cc1C(=O)NCCC1=CCCCC1`, for which the activity change, negative = cytotoxicity entry was “inactive”.

`O=S(=O)(NCC[C@H]1CC[C@H](NS(=O)(=O)c2ccccc2Cl)[C@H](CO)O1)c1ccc(Cl)cc1`: the activity change, negative = cytotoxicity entry is “inactive”.

Turning to `O=S(=O)(NCC[C@@H]1CC[C@@H](NS(=O)(=O)c2ccccc2Cl)[C@H](CO)O1)c1ccc(Cl)cc1`, the activity change, negative = cytotoxicity entry is “inactive”.

As for `COc1cc(-c2nc3oc4ccccc4c(=O)c3c(=O)n2Cc2ccco2)cc(OC)c1OC`, the activity change, negative = cytotoxicity entry was “inactive”.

Regarding `CCOC(=O)c1c(CSc2cccs2)n(C)c2cc(Br)c(O)c(CN(C)C)c12`, the activity change, negative = cytotoxicity result was “inactive”.

For `CCOC(=O)c1c(CSc2ccsc2)n(C)c2cc(Br)c(O)c(CN(C)C)c12`, the activity change, negative = cytotoxicity entry was “inactive”.

On to `CCN(CC)S(=O)(=O)c1ccc(NC2c3ccccc3C(=O)N2Cc2ccc3c(c2)OCO3)cc1` (stereo not given), for which the activity change, negative = cytotoxicity entry was “inactive”.
